# Screening data as filed in PubChem.
# This is a sample that favours compounds with a hit; in the whole collection about 2.7% have one here.
# Shn3 3UTR inh: reduction of Shn3 3'UTR firefly luciferase signal, primary screen, Schnurri-3 inhibitor project, cell-based, Clone20 osteoblasts, set 2; Clone20 osteoblast Shn3 3'UTR firefly luciferase, 24 h; inhibition, % at 12.5 µM; 0.52% of 360,000 active; AID 588674, 2011;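 active means mean inhibition of at least 75% with every replicate also reaching 75%; inconclusive means mean inhibition at least 75% but some replicate below; inactive means mean inhibition below 75%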;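 further: 0% = median of neutral control wells and 100% = pilot-screen positive control compound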
# Peg3 prom inh: Peg3 promoter-driven luciferase inhibitors, primary screen, cell-based, HeLa, luciferase luminescence; AID 588405, 2011; inhibition, % at 20 µM; 1.7% of 360,000 active; HeLa PEG-Prom luciferase reporter, overnight;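 active means inhibition of at least 50% at 20 µM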
# KKLEB cytotox: cytotoxicity in KKLEB CF airway cells, primary screen, cytotoxicity control for CF NF-kB inhibitor project, cell-based, uHTS, fluorescence assay plates; 0.36% of 360,000 active; activity change (cytotoxicity), % at 5 µM; KKLEB CF airway cells viability, ATPlite luminescence, overnight; stronger effect = lower value; cells stimulated with P. aeruginosa culture filtrate;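 active means corrected activity change at or below -50% at 5 µM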
# MITF TRPM1 inh: inhibitors of MITF-dependent TRPM1 promoter reporter, primary screen, cell-based, SK-MEL-5, single point, luciferase; SK-MEL-5 TRPM1 promoter luciferase, 24 h; inhibition, % at 12.5 µM; 0.83% of 330,000 active;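 active means mean inhibition across replicates of 60% or more, whatever share of single replicates reaches that level; inconclusive means some that reach 60%, reason not given; inactive means mean inhibition across replicates below 60%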
# HIF-2a inh: HIF-2a reporter inhibitors, primary screen, luminescence, 786-0 RCC cells; 786-0 RCC cells HIF-2a reporter, luciferase luminescence, overnight; inhibition, % at 18.8 µM; 0.72% of 360,000 active;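 active means inhibition of the luminescence signal of 40% or more relative to plate controls, in a single-dose primary screen at 18.75 µM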
# CF NFkB inh: inhibitors of PAF-induced NF-kB signaling, primary screen, cell-based, GFP fluorescence, uHTS | KKLEB NF-kB-GFP reporter, GFP fluorescence overnight | 0.86% of 360,000 active | inhibition, % at 5 µM;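 active means at least 50% inhibition at 5 µM, scaled per plate between neutral and stimulator controls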;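 further: PAF is a Pseudomonas aeruginosa culture filtrate used as stimulus; plate controls were PAF-stimulated DMSO wells for no effect and unstimulated DMSO wells for full effect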
# Numbers without * were called inactive; ? = inconclusive; / = not tested or not shown.
SMILES,Shn3 3UTR inh,Peg3 prom inh,KKLEB cytotox,MITF TRPM1 inh,HIF-2a inh,CF NFkB inh
COc1ccc(CCNC(=O)c2cc3cc(Cl)ccc3nc2N)cc1OC,/,/,/,/,15.7,/
Cc1ccc2c(c1)c1c3n2CCN(C(=O)CN2CCN(C)CC2)C3CCC1 (stereo unspecified),11.6,17.9,-1.1,-42.4,-2.3,13.0
C[C@H](CO)N1C[C@H](C)[C@H](CN(C)Cc2cncnc2)Oc2ncc(C#CC3(O)CCCC3)cc2C1=O,-12.3,-24.9,1.1,/,-1.8,-9.0
Cc1ccc(C(=O)c2ccc(C)cc2)cc1,-12.8,-16.6,1.2,-26.7,-20.9,15.2
COc1ccc(CN(C)C(=O)c2cc(-c3ccc(OC)c(OC)c3)nc3ccccc23)c(OC)c1,4.7,21.6,2.0,13.3,10.3,-8.9
COc1cc(OC)cc(C2=Cc3ccc(OC)cc3C(CC(C)=O)N2c2ccc(-c3cccs3)cc2)c1 (stereo unspecified),/,/,/,/,-17.2,/
CCOC(=O)c1c(C)n(-c2ccc(C)cc2)c2ccc(OCC(O)CNCC3CCCO3)cc12 (stereo unspecified),80.3,86.4*,-37.3,69.4*,12.5,41.4
COc1cc(C(=O)N2CCC(NC(=O)C(Cc3ccccc3)NC(C)=O)CC2)cc(OC)c1OC (stereo unspecified),-33.8,57.8*,3.3,-1.9,7.1,-4.6
CCN(CC)CCNc1cc(C)nc2c1C(=O)C(=O)C=C2N1CCCCC1,81.7,74.3*,14.3,53.1,-8.7,-6.8
CCOc1ccc(CN(C)C(=O)c2cccc(S(=O)(=O)Nc3ccccc3OC)c2)cc1OC,22.0,-0.7,-4.4,/,4.1,13.4
O=c1cc(O)c(-c2ccc(Cl)cc2)c(Cl)[nH]1,/,9.2,3.1,16.5,16.8,-0.2
CCOC(=O)[C@]12CCCC=C1N(Cc1ccco1)C(=O)[C@H](CC(=O)NCC1CCCCC1)C2,/,/,/,/,8.2,/
C=CCn1c(SC(F)F)nc2scc(-c3ccco3)c2c1=O,-23.5,74.0*,4.4,26.7,-8.2,3.7
CC(C)(C)n1nnnc1C(c1cccnc1)N1CCN(c2cccc(C(F)(F)F)c2)CC1 (stereo unspecified),-6.3,0.8,-1.5,-5.0,16.2,9.0
COc1cc(OC)c2nc(C)c3c(c2c1)N(c1ccc(O)cc1)CC3,28.5,65.1*,7.3,0.6,22.3,-222.9
CCCn1nc([N+](=O)[O-])c(C(C#N)c2nc3ccccc3o2)c(Cl)c1=O (stereo unspecified),20.1,18.7,6.2,5.7,-5.9,13.2
CC(=O)Nc1ccc(CNc2nc(NC(C)C)nc3cc(-c4ccccc4)sc23)cc1,22.8,64.6*,-55.7*,/,-31.3,-28.5
CCc1ccc(/C=C2\SC(=S)N(CCCC(=O)N3CCN(C)CC3)C2=O)cc1,-12.9,24.8,-15.0,/,37.8,21.9
O=C(NC(c1ccc(Cl)cc1)c1cccnc1)C1CCN(CCOc2ccc(Cl)cc2Cl)CC1 (stereo unspecified),-7.1,62.5*,-12.0,/,-5.4,16.4
COC(=O)C(Nc1ccccc1Cl)(c1cc(C)c(O)c(C)c1)C(F)(F)F (stereo unspecified),18.5,27.4,12.4,27.4,5.6,-1.2
CCOC(=O)[C@]12CCCC=C1N(Cc1ccco1)C(=O)[C@H](CC(=O)NCc1ccccc1)C2,/,/,/,/,11.9,/
Cc1cc(C(=O)COc2cccnc2[N+](=O)[O-])c(C)n1-c1ccccc1F,14.8,43.9,0.9,33.3,50.2*,-18.1
O=C1/C(=C/c2cccc(Br)c2)SC(=S)N1CCC(=O)N(CCO)c1ccccc1,-15.8,56.0*,12.1,-16.3,32.1,25.1
CN(C)c1ccc(Nc2nc(N)c([N+](=O)[O-])c(N3CCOCC3)n2)cc1,31.3,51.5*,-10.2,-3.0,-22.6,15.5
COc1ccc(-c2csc(C(O)c3ccc(F)cc3)n2)cn1 (stereo unspecified),-18.3,-90.4,-1.5,/,-157.8,6.0
SMILES,Shn3 3UTR inh,Peg3 prom inh,KKLEB cytotox,MITF TRPM1 inh,HIF-2a inh,CF NFkB inh
CCn1nc(C(=O)Nc2nc(-c3ccccn3)cs2)c2ccccc2c1=O,78.7,51.0*,-4.2,/,-4.3,-17.0
COc1ccc(C=O)cc1Cn1c(C)cc(C)c(C#N)c1=O,13.6,50.6*,-3.4,10.5,15.8,8.6
CCCS(=O)(=O)Nc1ccc(Nc2c3ccccc3nc3ccccc23)c(OC)c1,88.0*,36.9,-23.0,75.4*,29.9,-151.9
COC(=O)[C@]12CCCCC=C1N(Cc1ccc3c(c1)OCO3)C(=O)[C@H](CC(=O)NCCCCc1ccccc1)C2,/,/,/,/,-0.9,/
C[N+](C)(CCOc1ccccc1)Cc1ccccc1,-13.2,6.6,4.6,5.6,-2.5,-8.6
COc1ccc(NC(=O)C(c2ccncc2)n2c(=O)c(-c3ccccc3)nc3ccccc32)cc1 (stereo unspecified),/,/,/,/,-198.8,/
CC(C)C1C(=O)N(Cc2cn(Cc3ccco3)nn2)CCS(=O)(=O)N1Cc1ccc(-c2ccc(Cl)c(Cl)c2)cc1 (stereo unspecified),59.0,34.7,-2.9,/,-2.6,44.7
O=S1(=O)N[C@@H](Cc2ccccc2)COc2cccc(N3CCC[C@H]3CO)c21,/,/,/,/,10.7,/
O=C(NCc1ccc(Cl)cc1)c1ccc(CNc2c(N3CCCC3)c(=O)c2=O)cc1,12.4,3.3,4.0,0.6,50.6*,1.5
CC(C)c1cccc(-c2csc(C(C)(O)c3ccncc3)n2)c1 (stereo unspecified),74.0,4.8,5.9,/,6.6,0.1
O=C(c1cccs1)N1C[C@@H](n2cc(C3CC3)nn2)[C@H](O)C[C@@H]1c1ccc(Cl)cc1,-14.7,10.2,-8.9,/,-0.9,-7.3
Nc1c(C(=O)Nc2ccc(S(=O)(=O)N3CCCC3)cc2)sc2nc3cc4c(cc3cc12)CCC4,33.6,29.0,-5.7,-14.9,-153.9,-11.9
CCCCN(C)CCNC(=S)Nc1ccc2nc(N3CCN(CC)CC3)cc(C)c2c1,-8.8,63.4*,-7.7,5.9,16.2,-12.8
COCCCn1c(-c2ccc(S(=O)(=O)N3CCOCC3)cc2)csc1=Nc1ccccc1,91.2*,9.5,0.4,28.9,11.6,-15.4
COc1cccc(C(=O)N/N=C(/CCC(=O)O)c2ccccc2)c1,-5.6,-15.2,2.5,-8.3,-17.2,9.6
O=c1c2ccc(Cl)cc2nc(-c2cccc(C(F)(F)F)c2)n1O,20.0,52.1*,-4.8,47.2,26.0,6.7
O=C(NC1CCCC1)N[C@@H]1CC[C@@H](CC(=O)N2CCOCC2)O[C@@H]1CO,/,/,/,/,-2.7,/
O=C(Cn1cc(C(F)(F)F)cc(Cl)c1=O)NCCc1ccccc1,96.2*,1.4,16.2,-4.4,16.5,11.3
